Reference: PubChem BioAssay

Assay: S. cerevisiae RM11-1a growth modifiers, primary screen, strain RM11-1a, OD600, basal, 24 h (AID 1177);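 further: cultures grown under basal conditions with no added stressor; test concentration not given here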
Conditions: OD600, 24 h, higher = more signal, called active from +8 up or from −8 down

z-score, inactive:
COCC(=C=CC[C@@H](O)c1cccc(OCCO)c1)C[C@@H](O)c1ccccn1 0.0156
C[C@@]1([C@@H](NC(=O)c2ccc(-c3ccccc3)cc2)c2ccc(Cl)cc2)C[C@H]1C1CCCCC1 2
CCc1cccc(NC(=O)O[C@H]2[C@H](OC(=O)Nc3ccccc3-c3ccccc3)[C@@H](OC(=O)Nc3ccccc3-c3ccccc3)[C@@H](OC)O[C@@H]2CO)c1 0.924
C=C[C@H](CO[Si](CC)(CC)CC)N(Cc1ccc(OC(C)=O)c(OC)c1)S(=O)(=O)c1ccc(Br)cc1 0.292
C[C@H]1NC(=O)[C@@]23C(=O)N[C@@H](Cc4ccccc4)C2[C@H](C)[C@@]2(C)O[C@H]2C3/C=C/C/C=C\CNC(=O)[C@@H]2CCCN2C1=O (some centres undefined) -0.0532
CCS[C@H]1[C@@H](C(=O)O)[C@H](c2ccc(C)cc2)N(S(=O)(=O)c2ccc(C)cc2)[C@@H]1CC -0.0137
COCCOC(=O)N1C(=O)[C@@]2(c3ccccc31)[C@H](C(=O)N1CCc3cc(OC)c(OC)cc3C1)[C@H]1C(=O)O[C@H](c3ccccc3)[C@H](c3ccccc3)N1[C@@H]2c1ccc(OCCO)cc1 2.61
[N-]=[N+]=Nc1ccccc1[C@H]1OC(c2ccc(OCCCO)cc2)=N[C@@]1(CCS(=O)(=O)c1ccccc1)C(=O)NCC(O)CO (some centres undefined) -0.129
[N-]=[N+]=NCc1ccccc1[C@@H]1OC(c2ccc(OCCCO)cc2)=N[C@]1(Cc1ccccc1)C(N)=O 0.895
